# Measured values taken from the supplement of paper PMC10849652.
# The full data set covers some 7,900 targets. This sample favours those with a hit. About 0.6% of all pairs of compound and target were hits. Values without a mark were called inactive.
# Columns and labels:
# Assay in all cases: log2 fold change, soluble protein after heating vs DMSO (PISA); higher = thermal stabilisation; K562 cells, 10 uM, 30 min; active = over 0.2 and 3.5 SD of the protein, either way, in both replicates (recomputed)
# bafetinib = compound: Cc1ccc(NC(=O)c2ccc(CN3CC[C@H](N(C)C)C3)c(C(F)(F)F)c2)cc1Nc1nccc(-c2cncnc2)n1 [bafetinib]
# How it was run: (§1)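 K562 cells at 2×10^6 cells/mL were treated with 10 μM compound for 30 min. Aliquots were heated for 3 min across 48°C-58°C, pooled, and extracted in PBS with 0.5% NP-40 at 4°C; soluble protein was the supernatant after 21,000xg for 90 min. Soluble protein was quantified by TMTpro 16plex LC-MS/MS with channel sums equalised, and reported as log2 fold change in thermal stability against DMSO controls, with values from duplicates.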
# [1] = compound: Cc1cccc(CC(=O)N2CCc3c2ccc(-c2cn(C)c4ncnc(N)c24)c3F)n1
# How it was run: as §1
# nilotinib = compound: Cc1cn(-c2cc(NC(=O)c3ccc(C)c(Nc4nccc(-c5cccnc5)n4)c3)cc(C(F)(F)F)c2)cn1 [nilotinib]
# How it was run: as §1
# [2] = compound: Cc1nc(Nc2n[nH]c3c2CN(C(=O)N[C@H](CN(C)C)c2ccccc2)C3(C)C)c2sccc2n1
# How it was run: as §1
# dasatinib = compound: Cc1nc(Nc2ncc(C(=O)Nc3c(C)cccc3Cl)s2)cc(N2CCN(CCO)CC2)n1 [dasatinib]
# How it was run: as §1
# [3] = compound: Cc1ncc(-c2ccnc(Nc3ccc(S(C)(=O)=O)cc3)n2)n1C(C)C
# How it was run: as §1
# [4] = compound: Cn1cc(-c2ccc3c(c2)CCN3C(=O)Cc2cccc(C(F)(F)F)c2)c2c(N)ncnc21
# How it was run: as §1
# [5] = compound: Cn1cc(-c2ccc3nnc(C(F)(F)c4ccc5ncccc5c4)n3n2)cn1
# How it was run: as §1
# tipifarnib = compound: Cn1cncc1[C@@](N)(c1ccc(Cl)cc1)c1ccc2c(c1)c(-c1cccc(Cl)c1)cc(=O)n2C [tipifarnib]
# How it was run: as §1
# mubritinib = compound: FC(F)(F)c1ccc(/C=C/c2nc(COc3ccc(CCCCn4ccnn4)cc3)co2)cc1 [mubritinib]
# How it was run: as §1
# Chain of UniProt Q8N8N7 (Q8N8N7 whole entry, looked up): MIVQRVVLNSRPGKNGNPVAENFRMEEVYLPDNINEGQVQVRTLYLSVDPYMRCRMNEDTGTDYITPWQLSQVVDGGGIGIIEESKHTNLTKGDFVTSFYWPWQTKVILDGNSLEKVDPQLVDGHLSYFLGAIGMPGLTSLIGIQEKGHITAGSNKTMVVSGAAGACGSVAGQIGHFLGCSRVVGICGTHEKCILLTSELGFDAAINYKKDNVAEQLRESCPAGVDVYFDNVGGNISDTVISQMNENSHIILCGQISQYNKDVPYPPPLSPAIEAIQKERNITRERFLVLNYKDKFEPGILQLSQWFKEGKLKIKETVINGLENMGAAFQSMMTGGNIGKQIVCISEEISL
# Chain of UniProt Q29RF7 (Q29RF7 whole entry, looked up): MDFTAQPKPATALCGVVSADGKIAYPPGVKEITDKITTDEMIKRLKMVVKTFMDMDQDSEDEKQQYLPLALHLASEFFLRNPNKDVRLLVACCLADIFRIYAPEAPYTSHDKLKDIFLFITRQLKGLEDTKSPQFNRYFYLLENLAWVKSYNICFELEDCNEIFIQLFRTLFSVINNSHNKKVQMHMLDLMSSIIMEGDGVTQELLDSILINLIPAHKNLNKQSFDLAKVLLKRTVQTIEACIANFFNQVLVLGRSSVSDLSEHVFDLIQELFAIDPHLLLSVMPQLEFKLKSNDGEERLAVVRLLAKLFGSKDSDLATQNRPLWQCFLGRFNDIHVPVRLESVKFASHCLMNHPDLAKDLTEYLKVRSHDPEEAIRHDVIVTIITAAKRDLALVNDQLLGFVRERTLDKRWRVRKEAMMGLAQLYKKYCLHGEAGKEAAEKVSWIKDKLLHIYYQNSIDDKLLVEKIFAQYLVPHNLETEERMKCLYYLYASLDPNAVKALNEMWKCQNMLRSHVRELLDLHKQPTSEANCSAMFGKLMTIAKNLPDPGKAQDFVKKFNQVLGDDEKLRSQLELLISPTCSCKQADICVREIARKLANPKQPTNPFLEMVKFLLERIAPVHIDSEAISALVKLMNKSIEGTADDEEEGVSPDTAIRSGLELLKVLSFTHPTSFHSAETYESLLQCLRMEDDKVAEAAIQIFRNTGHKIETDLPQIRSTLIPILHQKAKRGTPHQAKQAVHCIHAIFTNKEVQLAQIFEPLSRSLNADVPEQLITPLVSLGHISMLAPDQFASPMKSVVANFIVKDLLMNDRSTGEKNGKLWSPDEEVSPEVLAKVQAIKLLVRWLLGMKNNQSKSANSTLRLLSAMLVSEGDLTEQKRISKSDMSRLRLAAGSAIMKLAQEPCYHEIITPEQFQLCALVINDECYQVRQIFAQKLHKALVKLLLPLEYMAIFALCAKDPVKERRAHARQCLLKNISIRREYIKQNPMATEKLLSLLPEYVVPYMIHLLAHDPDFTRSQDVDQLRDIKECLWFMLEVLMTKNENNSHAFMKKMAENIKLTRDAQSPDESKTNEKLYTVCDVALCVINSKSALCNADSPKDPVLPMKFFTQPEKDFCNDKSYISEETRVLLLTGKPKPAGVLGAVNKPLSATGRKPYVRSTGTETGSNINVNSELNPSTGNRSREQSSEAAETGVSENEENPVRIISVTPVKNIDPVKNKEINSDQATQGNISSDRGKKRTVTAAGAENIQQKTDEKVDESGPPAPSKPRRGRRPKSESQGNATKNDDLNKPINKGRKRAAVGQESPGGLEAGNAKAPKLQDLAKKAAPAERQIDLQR
# Chain of UniProt Q15366 (Q15366 whole entry, looked up): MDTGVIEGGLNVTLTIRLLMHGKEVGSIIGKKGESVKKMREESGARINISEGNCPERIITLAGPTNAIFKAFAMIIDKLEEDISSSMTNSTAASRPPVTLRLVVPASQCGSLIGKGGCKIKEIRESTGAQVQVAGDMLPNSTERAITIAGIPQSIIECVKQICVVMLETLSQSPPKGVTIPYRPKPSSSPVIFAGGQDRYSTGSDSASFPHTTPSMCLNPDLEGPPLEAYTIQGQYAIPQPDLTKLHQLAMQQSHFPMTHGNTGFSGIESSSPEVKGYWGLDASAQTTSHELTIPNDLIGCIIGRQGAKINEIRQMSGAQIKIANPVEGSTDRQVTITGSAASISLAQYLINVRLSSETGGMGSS
# Chain of UniProt Q8IZL8 (Q8IZL8 whole entry, looked up): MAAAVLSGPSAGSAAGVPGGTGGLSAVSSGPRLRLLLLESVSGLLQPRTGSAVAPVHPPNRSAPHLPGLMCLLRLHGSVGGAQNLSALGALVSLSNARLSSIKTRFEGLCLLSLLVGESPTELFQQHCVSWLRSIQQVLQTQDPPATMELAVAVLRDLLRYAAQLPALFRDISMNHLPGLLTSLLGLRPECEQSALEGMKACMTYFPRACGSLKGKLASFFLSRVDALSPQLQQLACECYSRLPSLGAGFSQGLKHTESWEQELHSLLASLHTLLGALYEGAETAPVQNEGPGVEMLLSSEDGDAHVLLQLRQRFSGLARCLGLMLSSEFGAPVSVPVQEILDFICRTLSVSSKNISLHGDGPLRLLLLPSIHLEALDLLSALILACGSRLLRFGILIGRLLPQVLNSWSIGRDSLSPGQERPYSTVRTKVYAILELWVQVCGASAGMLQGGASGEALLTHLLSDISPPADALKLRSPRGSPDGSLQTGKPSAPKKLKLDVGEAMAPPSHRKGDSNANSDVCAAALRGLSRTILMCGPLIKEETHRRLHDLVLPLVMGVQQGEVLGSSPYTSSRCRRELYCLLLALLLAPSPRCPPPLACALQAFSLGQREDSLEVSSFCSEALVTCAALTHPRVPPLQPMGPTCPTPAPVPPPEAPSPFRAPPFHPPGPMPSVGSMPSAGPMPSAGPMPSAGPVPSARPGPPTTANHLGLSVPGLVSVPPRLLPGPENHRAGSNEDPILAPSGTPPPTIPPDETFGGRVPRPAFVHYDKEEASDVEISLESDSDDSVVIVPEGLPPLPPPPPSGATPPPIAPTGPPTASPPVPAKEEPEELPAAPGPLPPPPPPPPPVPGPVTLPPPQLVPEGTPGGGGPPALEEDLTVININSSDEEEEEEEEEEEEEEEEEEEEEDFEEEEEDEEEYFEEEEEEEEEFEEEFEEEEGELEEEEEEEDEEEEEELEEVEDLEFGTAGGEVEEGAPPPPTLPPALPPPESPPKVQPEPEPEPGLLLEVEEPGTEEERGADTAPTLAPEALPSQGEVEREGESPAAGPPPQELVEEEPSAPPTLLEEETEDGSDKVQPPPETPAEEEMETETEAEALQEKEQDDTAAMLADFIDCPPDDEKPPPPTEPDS
# Chain of UniProt P28072 (P28072 whole entry, looked up): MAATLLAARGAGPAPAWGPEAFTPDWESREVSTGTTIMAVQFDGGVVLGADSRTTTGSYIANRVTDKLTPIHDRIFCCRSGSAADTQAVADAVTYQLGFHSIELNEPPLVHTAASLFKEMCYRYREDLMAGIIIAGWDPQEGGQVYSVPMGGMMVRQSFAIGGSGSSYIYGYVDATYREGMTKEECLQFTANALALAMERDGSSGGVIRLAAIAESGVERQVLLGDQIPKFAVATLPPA
# Chain of UniProt P25788 (P25788 whole entry, looked up): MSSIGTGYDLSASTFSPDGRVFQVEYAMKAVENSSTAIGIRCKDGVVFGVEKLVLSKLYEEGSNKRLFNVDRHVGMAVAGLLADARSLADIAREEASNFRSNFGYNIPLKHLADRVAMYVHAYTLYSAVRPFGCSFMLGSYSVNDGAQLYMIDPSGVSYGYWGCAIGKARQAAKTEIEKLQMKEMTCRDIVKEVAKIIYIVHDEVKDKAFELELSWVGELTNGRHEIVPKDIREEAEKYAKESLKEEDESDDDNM
# Chain of UniProt Q14289 (Q14289 whole entry, looked up): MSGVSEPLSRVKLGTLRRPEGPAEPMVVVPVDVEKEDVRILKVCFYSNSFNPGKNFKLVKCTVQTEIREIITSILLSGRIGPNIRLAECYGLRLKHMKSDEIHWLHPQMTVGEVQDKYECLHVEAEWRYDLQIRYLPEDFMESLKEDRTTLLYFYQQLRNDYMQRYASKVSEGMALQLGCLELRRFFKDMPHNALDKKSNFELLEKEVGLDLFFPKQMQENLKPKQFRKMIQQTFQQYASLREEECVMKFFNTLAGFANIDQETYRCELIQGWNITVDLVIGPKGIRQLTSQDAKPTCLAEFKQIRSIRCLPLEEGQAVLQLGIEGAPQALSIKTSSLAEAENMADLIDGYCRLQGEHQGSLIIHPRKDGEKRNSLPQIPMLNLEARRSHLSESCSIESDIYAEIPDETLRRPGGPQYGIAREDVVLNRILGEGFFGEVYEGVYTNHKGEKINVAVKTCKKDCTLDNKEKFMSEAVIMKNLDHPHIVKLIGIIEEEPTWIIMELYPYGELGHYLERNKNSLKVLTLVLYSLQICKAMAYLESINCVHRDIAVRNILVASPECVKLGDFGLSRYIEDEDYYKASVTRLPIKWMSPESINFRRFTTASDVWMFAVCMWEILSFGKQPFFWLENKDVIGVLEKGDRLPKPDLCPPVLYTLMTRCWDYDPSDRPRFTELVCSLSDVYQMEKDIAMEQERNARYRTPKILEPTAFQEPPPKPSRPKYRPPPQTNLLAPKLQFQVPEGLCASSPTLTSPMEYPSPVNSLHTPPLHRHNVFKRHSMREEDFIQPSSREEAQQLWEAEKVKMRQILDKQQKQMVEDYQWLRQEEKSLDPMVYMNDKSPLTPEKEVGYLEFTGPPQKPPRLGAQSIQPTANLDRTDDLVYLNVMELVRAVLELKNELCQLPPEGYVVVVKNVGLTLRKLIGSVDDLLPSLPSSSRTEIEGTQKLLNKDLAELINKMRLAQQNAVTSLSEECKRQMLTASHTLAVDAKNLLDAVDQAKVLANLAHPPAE
# Chain of UniProt Q9Y244 (Q9Y244 whole entry, looked up): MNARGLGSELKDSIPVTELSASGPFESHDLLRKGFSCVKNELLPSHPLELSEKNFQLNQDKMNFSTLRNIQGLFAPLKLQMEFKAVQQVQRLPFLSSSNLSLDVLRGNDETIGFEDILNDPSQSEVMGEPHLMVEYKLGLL
# Chain of UniProt Q15121 (Q15121 whole entry, looked up): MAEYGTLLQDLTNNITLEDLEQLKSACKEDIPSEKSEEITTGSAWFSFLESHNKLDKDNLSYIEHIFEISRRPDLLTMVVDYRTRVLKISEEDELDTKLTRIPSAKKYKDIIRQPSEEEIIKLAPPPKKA
Target,log2 fold change (bafetinib),log2 fold change [1],log2 fold change (nilotinib),log2 fold change [2],log2 fold change (dasatinib),log2 fold change [3],log2 fold change [4],log2 fold change [5],log2 fold change (tipifarnib),log2 fold change (mubritinib)
PCID2 (UniProt Q5JVF3),0.07,0.078,-0.013,-0.061,-0.254,-0.02,0.038,-0.036,-0.071,0.109
PRPF38B (UniProt Q5VTL8),-0.016,-0.015,0.049,-1.9 (active),-0.022,-0.008,0.012,-0.04,-0.067,0.004
PRKD2 isoform 3 (UniProt Q9BZL6),-0.16,0.045,-0.204,-0.698 (active),-0.139,-0.145,0.057,0.045,-0.123,0.099
PEA15 isoform 2 (UniProt Q15121),-0.077,-0.008,0,-0.4 (active),-0.026,-0.004,0.036,0.021,0.04,0.054
PIGG (UniProt Q5H8A4),-0.034,0.047,0.083,0.007,-0.013,-0.022,0.004,-0.044,0.012,0.038
PML (UniProt P29590),-0.078,0.029,-0.035,-0.046,-0.036,-0.037,-0.047,-0.003,0.014,-0.023
PPIL1 (UniProt Q9Y3C6),0.024,-0.002,-0.029,0.046,-0.042,0.073,-0.063,-0.022,-0.088,0.01
PSMC4 (UniProt P43686),0.087,0,-0.013,0.05,0.052,-0.019,-0.128,-0.037,0.117,-0.012
PDE4DIP isoform 4 (UniProt Q5VU43),0.022,-0.071,-0.054,-0.113,0.037,-0.027,0.021,0.021,0.038,0.022
PIP4P1 isoform 2 (UniProt Q86T03),-0.044,0.102,0.031,-0.004,0.051,-0.016,-0.158,0.01,0.112,-0.037
PELP1 (UniProt Q8IZL8),0.005,-0.115,-0.007,0.007,0.004,-0.047,0.064,-0.034,0.063,-0.009
PSMB4 (UniProt P28070),0.051,-0.052,0,0.063,0.076,-0.015,-0.03,0.014,0.047,0.009
PDS5A (UniProt Q29RF7),-0.055,0.008,-0.397,-0.164,-0.3,0.001,0.08,0.123,-0.231,0.157
POLR2B (UniProt P30876),0.024,-0.005,0.079,0.054,-0.055,0.324 (active),-0.054,-0.006,-0.029,-0.014
PTK2B (UniProt Q14289),-0.024,-0.063,0.14,0.104,-0.043,0.276,-0.113,-0.014,-0.521,-0.003
PTGR2 (UniProt Q8N8N7),0.084,-0.151,0.003,-0.215,-0.025,0.07,0.112,0.485 (active),0.184,-0.066
PLK1 (UniProt P53350),-0.048,0.003,-0.062,-1.37 (active),-0.125,0.152,0.006,-0.013,0.019,0.003
POMP (UniProt Q9Y244),-0.097,-0.101,0.142,-0.093,0.006,-0.092,0.079,0.156,0.116,0.01
PMM2 (UniProt O15305),-0.098,0.003,-0.291 (active),-0.054,-0.018,-0.015,0.035,0.013,0.018,0.028
PECAM1 (UniProt P16284),-0.075,-0.011,0.087,0.097,0.031,0,-0.019,-0.013,0.015,0.022
PSMB6 (UniProt P28072),0.06,-0.053,0.028,0.049,0.098,-0.011,-0.068,-0.027,0.125,-0.014
PSMA3 (UniProt P25788),0.06,0.003,0.041,0.041,0.029,0.008,-0.003,-0.005,0.006,-0.016
RAB11FIP1 (UniProt Q6WKZ4),-0.042,0.12,0.049,-0.198,-0.037,-0.172,0.008,0,0.003,0.003
PCBP2 isoform 3 (UniProt Q15366),0.037,0.083,-0.095,-0.156,-0.132,-0.058,0.007,0.018,-0.08,0.004
PPP4R3B (UniProt Q5MIZ7),-0.054,0.116,-0.032,-0.006,-0.03,-0.013,0.037,0.054,-0.041,0.006
PPP1R14A (UniProt Q96A00),-0.058,0.026,-0.01,0.013,0.019,0.026,0.076,-0.055,0,0.033
PIR (UniProt O00625),-0.073,0.001,0.009,-0.006,-0.044,-0.014,-0.003,0.028,-0.069,0.11
PFAS (UniProt O15067),0.033,0.311,-0.359 (active),-0.113,-0.003,0.059,0.341 (active),0.06,0.018,0.52 (active)
POLR2E (UniProt P19388),0.055,-0.03,-0.007,0.112,0.025,0.306,-0.056,0.005,-0.088,0.023
PLIN2 (UniProt Q99541),-0.326,0.037,0.184,0.03,-0.219,0.04,-0.016,0.047,-0.105,0.027
